Each structure is given as a SMILES string. Out of some 52,000 compounds screened, about 4,300 (8.3%) were called active. Rule as the data show it: active = survival mostly below about 52% (no sharp cut-off); inactive = mostly above about 56%. For the sample, actives were picked, then their nearest neighbours and some compounds at random.

Results on 62 molecules are retold here after PubChem BioAssay AID463173 (ICCB-Longwood Screening Facility, Harvard Medical School, 2010).

The test system of the assay is DeltatarO mutant. Kind of assay: growth inhibition of S. aureus wild type versus tarO mutant, primary screen, teichoic acid synthesis inhibitors, RN4220, OD600 (AID 463173). Conditions: OD600, 18 h, active compounds read low, screened at 18.75 µg/mL (by protocol).
For `CCOc1ccc(NC(=O)CC2C(=O)N(c3ccc(C)cc3)C(=O)N2C2CCCCC2)cc1` (configuration not stated), the survival was 64% (inactive).

For the molecule `CCOc1ccc(Nc2ncnc3onc(-c4ccc(Cl)cc4)c23)cc1`, the survival was 38% (active).

As for `Cc1ccc(OCCn2nnc3sc4c(c3c2=O)CCC(C)C4)cc1` (configuration not stated), the survival was 54% (inactive).

As to `CN(C)c1ccc(/C=C(\C#N)c2nc(-c3ccc(Cl)c(Cl)c3)cs2)cc1`, the survival is 76% (inactive).

In the case of `Cc1ccc(-n2nc(C(=O)N3CCN(c4ccccc4F)CC3)c(=O)n(C)c2=O)cc1`, the survival was 93% (inactive).

Turning to `CSc1ccc(NC(=O)C2CCN(c3ncccn3)CC2)cc1`, the survival was 110% (inactive).

Take `O=C(COc1ccc(Cl)cc1)OCc1cc(=O)n2nc(C3CC3)sc2n1`: the survival was 83% (inactive).

On to `CC(C)c1ccc(NC(c2nnc(-c3ccccc3)o2)c2ccc(F)cc2Cl)cc1` (configuration not stated), for which the survival is 84% (inactive).

Consider `COc1ccc(N(CC(=O)N2CCc3ccccc3C2)S(=O)(=O)c2ccccc2)cc1`, for which the survival was 58% (inactive).

For the molecule `CC(C)(C)c1ccc(C(=O)Nc2ccc(-c3nc4ccccc4o3)c(O)c2)cc1`, the survival was 69% (inactive).

For `CCC(Oc1ccccc1)C(=O)Nc1nnc(S(=O)(=O)Nc2ccccc2)s1` (configuration not stated), the survival is 40% (active).

For `COc1ccc(NC(=O)Cn2nnc3sc4c(c3c2=O)CCCC4)cc1`, the survival was 61% (inactive).

Take `COc1cccc(CNC(=O)c2nn(C)c3c2CS(=O)(=O)c2ccccc2-3)c1`: the survival is 74% (inactive).

On to `Cc1ccccc1CNC(=O)CCC(=O)N1CC2CCCN2c2ccccc21` (configuration not stated), for which the survival is 55% (inactive).

Regarding `O=C(NCc1cccc(Cl)c1)C1CCCN(c2nn3cc(-c4ccc(F)cc4)nc3s2)C1` (configuration not stated), the survival was 87% (inactive).

For `Cc1cc(-c2ccc(C)c(S(=O)(=O)N(C(C)C)C3CCCCC3)c2)on1`, the survival was 88% (inactive).

As to `Cn1c(=O)c2c(nc(SCC(=O)Nc3ccccc3F)n2Cc2ccc(Cl)cc2)n(C)c1=O`, the survival is 80% (inactive).

With `COc1ccc(NC(=O)c2cc(S(=O)(=O)N3CCCCCC3)cn2C)c(OC)c1`, the survival is 80% (inactive).

In the case of `CC(Oc1ccccc1)C(=O)Nc1nnc(S(=O)(=O)N2CCCCCC2)s1` (configuration not stated), the survival is 50% (inactive).

As for `COc1ccc(-n2ncc(C(=O)NCCCN3CCCCC3)c2C2CCN(C(=O)OC(C)(C)C)CC2)cc1`, the survival is 73% (inactive).

`CC(=O)c1cccc(NC(=O)CSc2nnc3ccc(-c4ccc(Br)cc4)nn23)c1`: the survival was 75% (inactive).

In the case of `CCOc1ccc(CN(C(=O)c2nc(SC)ncc2Cl)C2CCS(=O)(=O)C2)cc1` (configuration not stated), the survival was 88% (inactive).

Consider `CCCC(=O)Oc1c(Sc2ccc(Cl)cc2)c(C)nn1-c1ccccc1`, for which the survival is 23% (active).

With `CCC1CCCCN1C(=O)CSc1nc(-c2ccc(OC)c(OC)c2)cc(C(F)(F)F)n1` (configuration not stated), the survival was -3% (active).

`CCOc1ccccc1N1CC(c2nc3ccccc3n2CCCOc2ccccc2)CC1=O` (configuration not stated): the survival is 68% (inactive).

As to `Cc1c(N)c(C)c(N)c(C)c1N`, the survival was 96% (inactive).

Take `COc1cc(Nc2ncc3c(n2)CCN(Cc2cc(F)cc(F)c2)C3)cc(OC)c1`: the survival was 67% (inactive).

With `CS(=O)(=O)Nc1ccc(-c2nc3ccccc3s2)cc1`, the survival was 48% (inactive).

Consider `COc1ccc(N(CC(=O)NCCc2ccccc2)S(=O)(=O)c2ccccc2)c(OC)c1`, for which the survival was 57% (inactive).

Regarding `O=C(Cn1ccn(-c2ccc(F)c(F)c2)c(=O)c1=O)NCc1ccccc1`, the survival was 62% (inactive).

Regarding `Cc1cccc(C(=O)N2CCc3cc(CNC(=O)c4cc5ccccc5[nH]4)ccc32)c1`, the survival is 81% (inactive).

As to `CC(C)Nc1ccc(-c2nc(-c3ccccn3)no2)cc1[N+](=O)[O-]`, the survival is 38% (active).

As for `CCOc1ccc(NC(=O)NCCN2CCN(c3ccccc3F)CC2)cc1`, the survival is 87% (inactive).

With `CCc1ccc(-c2nc(CN3CCCC(C(=O)NCc4ccc(C)cc4)C3)c(C)o2)cc1` (configuration not stated), the survival was 73% (inactive).

For `Cc1ccc(CNC(=O)c2nc(-c3ccc(Cl)cc3)n3c2CCCCC3)cc1`, the survival is 89% (inactive).

Take `Cn1c(SCc2ccc(F)cc2)nc2ccc(C(=O)NCc3ccccc3)cc21`: the survival is 49% (inactive).

Take `CC(C)Oc1ccc(C(=O)Nc2nonc2-c2ccc(OC(C)C)cc2)cc1`: the survival is 75% (inactive).

Take `COc1ccc(CNC(=O)CCC(=O)N2CC3CCCN3c3ccccc32)cc1` (configuration not stated): the survival was 71% (inactive).

On to `COCCNC(=O)C1CCN(Cc2cc3ccccc3n2Cc2ccc(C)cc2)CC1`, for which the survival is 99% (inactive).

On to `Cc1ccc(NC(=O)CCNS(=O)(=O)c2cccs2)cc1F`, for which the survival was 63% (inactive).

With `O=C1C2=C(Nc3ccccc3SC2c2ccc(Cl)c(Cl)c2)c2ccccc21` (configuration not stated), the survival is 22% (active).

As for `CC(=O)N1CCCc2cc(S(=O)(=O)N3CCC(N(C)C(C)C)CC3)ccc21`, the survival was 94% (inactive).

Consider `CN1C(=O)Cc2cc(S(=O)(=O)N3CCN(c4cccc(C(F)(F)F)c4)CC3)ccc21`, for which the survival is 116% (inactive).

In the case of `COc1ccccc1C(=O)Nc1cc2c(cc1N1CCCCC1)n(C)c(=O)n2C`, the survival was 78% (inactive).

With `CC(C)c1ccc(OCC(O)CN2CCN(c3ccc(F)cc3)CC2)cc1` (configuration not stated), the survival is 56% (inactive).

With `COc1ccc(NC(=O)c2sc3nc[nH]c(=O)c3c2C)cc1Cl`, the survival was 99% (inactive).

For `COc1ccc(-n2cc(-c3ccc4c(c3)OCO4)n(CC(=O)Nc3cc(Cl)ccc3C)c2=O)cc1`, the survival was 73% (inactive).

With `O=C(Cn1nc(Cc2ccncc2)c2ccccc2c1=O)Nc1cccc(C(F)(F)F)c1`, the survival was 71% (inactive).

`O=C(NCc1ccccc1)c1ccc2nc(CCc3ccccc3)oc2c1`: the survival is 0% (active).

As for `CCn1cc2nc(SCC(=O)Nc3ccc(C)cc3)n(Cc3ccc(C)cc3)c(=O)c2n1`, the survival is 69% (inactive).

As to `CN(Cc1ccc(F)cc1)S(=O)(=O)c1nnc(NC(=O)c2ccccc2Cl)s1`, the survival is 85% (inactive).

Take `Cc1ccc(CNc2ccc(-c3nc(-c4ccco4)no3)cc2[N+](=O)[O-])cc1`: the survival is 53% (inactive).

Take `COC(=O)c1c(NC(=O)CCCOc2ccc(C)cc2)sc2c1CCCC2`: the survival was 8% (active).

As for `Cc1ccc(NC(=O)CN2CCSc3ccc(S(=O)(=O)N4CCCC4)cc32)cc1`, the survival is 77% (inactive).

As for `O=C(NCCc1ccc(Cl)cc1)c1ccc2c(c1)N(Cc1ccccc1F)C(=O)c1ccccc1S2(=O)=O`, the survival was 79% (inactive).

Regarding `COc1ccccc1CNc1ccc(-c2nc(C)no2)cc1[N+](=O)[O-]`, the survival was 68% (inactive).

`Cc1ccc(C)c(CN2C(=O)c3ccccc3Sc3ccc(C(=O)NCc4ccco4)cc32)c1`: the survival was 17% (active).

For `CCN(c1ccc(C)cc1)S(=O)(=O)c1nnc(NC(=O)c2cccs2)s1`, the survival was 14% (active).

Regarding `CC(C)c1ccc(NC(=O)C2CCN(C(=O)c3ccc(F)cc3)CC2)cc1`, the survival is 61% (inactive).

`O=C(c1ccco1)n1nc(-c2ccc(Cl)cc2)nc1NCc1ccccc1`: the survival is 74% (inactive).

On to `COc1ccc(CCNC(=O)Cn2cc(C(=O)c3ccccc3)c(=O)c3ccc(C)nc32)cc1OC`, for which the survival was 124% (inactive).

Turning to `CCN1CCN(c2cc(C)c3cc(NC(=O)c4ccccc4F)ccc3n2)CC1`, the survival was 43% (active).
